Pf growth 96h: P. falciparum growth inhibition at 96 hours | P. falciparum luciferase reporter growth, 96 h | Potency, µM (titrated, usually from 28.7 µM), for the others: at the top dose activity change, negative = inhibition, most hits filed as inhibitors | hit rate 6.9% among 320,000; active means well fitted inhibition curve with a large enough effect; inconclusive means small, poorly fitted or top-dose-only effect, or another doubt; inactive means no such curve, though single readings can be large or run the other way; further: potency means the concentration at half of the fitted maximal effect; on the % scale 0 is the no-effect control and ±100 the full control effect
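Parasite growth measured via integrated firefly luciferase reporter in P. falciparum. Infected erythrocytes at 2% hematocrit, 0.05% parasitemia final were treated 96 hours at 37 C under 5% CO2, and luminescence was read.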
Shiga toxin inh: inhibitors of Shiga toxin in Vero cells | Vero cells, Shiga toxin protein synthesis inhibition reporter | inhibition, % at 38.7 µM | hit rate 9.2% among 290,000 | AID 2315; in the data active means inhibition mostly above about 28%, no sharp cut-off; inactive means mostly below about 43%; further: 0% is about no effect
SARS PLP yeast: inhibitors of SARS-CoV papain-like protease in yeast; S. cerevisiae expressing SARS-CoV PLpro, growth rescue; Potency, µM (highest dose often 32.9 µM), for the others: at the highest dose activity, positive = growth rescue, usual class: activators; hit rate 0.19% among 330,000; further: potency means the concentration at half of the fitted maximal effect; 0% is about no effect; nearly all actives have a fitted effect of over 55% in size
Pf growth 48h: inhibits P. falciparum growth in the first generation, 48 h | P. falciparum luciferase growth in erythrocytes, 48 h | Potency, µM (top dose mostly 28.7 µM), for the others: top-dose activity change, negative = inhibition, actives largely listed as inhibitors | hit rate 5.9% among 310,000; active means well fitted inhibition curve with a large enough effect; inconclusive means small, poorly fitted or top-dose-only effect, or another doubt; inactive means no such curve, though single readings can be large or run the other way; further: potency means the concentration at half of the fitted maximal effect; on the % scale 0 is the no-effect control and ±100 the full control effect
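Luciferase-expressing parasites in RBCs, 2% Hct / 0.1% parasitemia final; RPMI 1640 + 0.5% Albumax; 37 C, 5% CO2, one generation; luminescence read-out, lower signal = inhibition.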
NS1 inh: inhibitors of influenza NS1 protein function. Potency, µM (top dose mostly 46.1 µM), inactives show at the highest dose activity, positive = more growth. hit rate 0.4% among 270,000; further: potency means the concentration at half of the fitted maximal effect; actives are rising curves; nearly all actives have a fitted effect of over 50% in size
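Recovery from NS1-induced slow growth read by OD600 in budding yeast switched to galactose assay medium (pH 6.0, -URA) at 1:100 dilution. Compound 23 nl per well; the matching strain lacking NS1 serves as control.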
CHX counter: affects cycloheximide protein synthesis inhibition readout, counter-screen; cell reporter, cycloheximide protein synthesis inhibition counterscreen; max response, %; hit rate 12% among 300,000; in the data active means max response mostly above about 13%, no sharp cut-off; inactive means mostly below about 14%; further: read at 38.3 µM for the half of the compounds with a filed dose; 0% is about no effect
The depositor's hits bear a star; ? = inconclusive; nt = no result shown; ! = not confirmed by another sample; [ ] = remark or other dose. Most compounds without a hit are left out; they make up all but 21% or so of the library. Unless noted, the call rests on the fitted dose curve.

SMILES	Pf growth 96h	Shiga toxin inh	SARS PLP yeast	Pf growth 48h	NS1 inh	CHX counter
COc1ccc(-c2noc(-c3ccc4c(c3)OCO4)n2)cc1	?	18	5%	27%	2%	14*
Cc1cccc(NC(=S)N2CCN(C(=O)c3ccco3)CC2)c1	?	-26	1%	5%	11%	2
CCC(C(=O)NCCN1CCOCC1)n1c2ccccc2c2nc(=O)cc(C)n21 (stereo not drawn)	?	-5	-3%	11%	-6%	-7
O=C(c1cc(COc2cccc(C(F)(F)F)c2)on1)N1CCC(c2ccccc2)CC1	?	3	-2%	5%	12%	8
CC(C)(C)C(=O)NNC(=O)CCCOc1ccc(Cl)cc1Cl	?	-7	3%	-12%	0%	-2
COc1ccc(-c2cn3c(C)c(C(=O)NCCN4CCOCC4)sc3n2)cc1	?	9	-4%	?	13%	6
CN1C(=O)N(CC(=O)Nc2cccc(S(=O)(=O)N(C)c3ccccc3)c2)C(=O)C12CCCCC2	?	nt	1%	15µM*	nt	nt
CC1CCN(c2oc(-c3ccccc3Cl)nc2C#N)CC1	74%	99*	-10%	75%	-10%	37*
Clc1ccc(-n2nnc(-c3cccnc3)n2)cc1Cl	-4%	41*	-2%	80%	2%	41*
CC(=O)Oc1ccc(C(=O)Nc2cccc(-c3nnc(-c4ccco4)o3)c2)cc1	?	-11	1%	?	2%	13
CCOc1ccc(NC(=O)c2ccc(OC)cc2)cc1	?	61*	-3%	30%	-10%	43*
CN(CC(=O)Nc1ccc(Cl)cc1)c1ccc(S(=O)(=O)N2CCCCC2)cc1[N+](=O)[O-]	2.9µM*	-13	6%	?	-12%	-4
CC(=O)Nc1ccc(S(=O)(=O)Oc2ccc3c(c2)C(C)=CC(C)(C)N3)cc1	-2%	22	6%	-11%	-3%	16*
Cc1nc(SCC(=O)Nc2ccc3c(c2)OCCO3)nc(C)c1C	24%	16	-1%	3%	nt	13
CNC(=O)Cn1nc(-c2ccc(C)c(S(=O)(=O)N(C)C)c2)c2ccccc2c1=O	9.3µM*	9	-26%	-12%	1%	2
O=C(CN(Cc1ccc(F)cc1)C(=O)Cn1nnc2ccccc21)NCC1CCCO1 (stereo not drawn)	?	26	-1%	-9%	-3%	-2
COCCCN(C(=S)Nc1cc(C)cc(C)c1)C(C)c1ccncc1 (stereo not drawn)	25%	-8	1%	?	-9%	-1
CC1CCc2nc(NC(=O)c3cc(C(C)(C)C)nn3C)sc2C1 (stereo not drawn)	8.3µM*	12	1%	?	-21%	4
Cc1ccc(-c2noc(CSc3nnc(Cc4cccs4)n3-c3ccccc3)n2)cc1	4.7µM*	-2	-13%	-11%	1%	-3
O=C(Nc1cccnc1Cl)c1noc2c1CCc1ccccc1-2	4%	92*	0%	396%	nt	34*
CCOC(=O)c1oc2c(CN3CCN(C)CC3)c(O)ccc2c(=O)c1-c1ccccc1OC	9.3µM*	1	3%	-3%	-7%	-4
O=C(c1ccc2nc(N3CCCCC3)sc2c1)N1CCN(c2ccccn2)CC1	-85%	11	-17%	0%	-107%	23*
Cc1cc(C)cc(N(CC(=O)Nc2ccc(-c3nc4ccc(C)cc4s3)cc2)S(C)(=O)=O)c1	4.1µM*	77*	-6%	77%	-17%	36*
O=C(O)CCC(=O)Nc1ccc(Cc2ccc(NC(=O)CCC(=O)O)c(O)c2)cc1O	nt	-12	6%	nt	9%	0
C=CCn1c(O)c(N=Nc2ccccc2O)c2ccccc21	62%	nt	-1%	9.3µM*	nt	nt
SMILES	Pf growth 96h	Shiga toxin inh	SARS PLP yeast	Pf growth 48h	NS1 inh	CHX counter
COc1cccc2cc(C(=O)N3CCC(C)CC3)c(=O)oc12	?	5	?	nt	?	-2
O=C(Nc1ccc(Cl)c(Cl)c1)c1ccc2c(c1)OCO2	-14%	98*	-3%	250%	-8%	42*
Cc1ccccc1N1CC(C(=O)Nc2nnc(SCCN3CCOCC3)s2)CC1=O (stereo not drawn)	4.1µM*	5	-1%	?	?	5
COC(=O)Cc1ccc(NC(=O)c2ccccc2Cl)cc1	?	35	-1%	8%	1%	28*
O=C(c1cccc(S(=O)(=O)N2CCN(c3ccccc3)CC2)c1)N1CCN(c2ccccc2O)CC1	?	nt	0%	10µM*	nt	nt
Cc1ccc(N(Cc2ccccc2)C(=O)CN2C(=O)NC3(CCCC3)C2=O)cc1	?	2	6%	?	1%	-1
COc1ccc([C@H]2CC(=O)C=C(c3ccc(F)cc3OCc3ccccc3)C2)cc1	-21%	nt	5%	?	nt	nt
COc1cccc(Nc2nnc(SCC(=O)Nc3sccc3C(N)=O)s2)c1	?	41	0%	?	-6%	10
COc1cc2c(cc1OC)-c1cc(Nc3ccc4c(c3)OCCO4)nc(=O)n1CC2	33%	78*	2%	98%	-11%	67*
CC(=O)c1ccc(Oc2cc(C)nc(N3CCOCC3)n2)cc1	8%	20	6%	34%	-3%	13*
O=C(NCC(c1ccco1)N1CCCCC1)c1cnc(Cl)c(Cl)c1 (stereo not drawn)	nt	nt	2%	nt	nt	nt
NNC(=O)Cn1nc2n(c1=O)-c1ccccc1SC2	0%	-3	0%	2%	4%	-1
N#CC(C#N)=Cc1ccc(N2CCCC2)cc1	-2%	44	-5%	8%	nt	28*
O=C(NCCNC(=O)c1cc(Cl)ccc1Cl)c1ccco1	29%	-14	5%	0%	-1%	-6
O=C(NC1CC1)C1CCN(C(=O)c2ccccc2Cl)CC1	20%	-8	-2%	4%	0%	-2
CCOc1ccc(Br)cc1C1=NN(C(C)=O)C(c2ccc([N+](=O)[O-])s2)O1 (stereo not drawn)	?	9	-12%	9.3µM*	-64%	10
Cc1c(C(=O)NCCSCc2c(Cl)cccc2Cl)cccc1[N+](=O)[O-]	75%	16	-13%	?	-5%	-1
